bovine MsrA act: bovine MsrA enzyme activators, primary screen, biochemical, absorbance, HTS. activation, % at 10.6 µM. 360,000 compounds, 0.3% hits. purified bovine MsrA, absorbance read-out. AID 602163, 2012. Methionine sulfoxide reductase A (Bos taurus); in the data active = activation above about 7.5%;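 also: 0% = vehicle and 100% = reference activator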
MsrA inhibitor: bovine MsrA enzyme inhibitors, primary screen, biochemical, absorbance, HTS | 360,000 compounds, 0.75% hits | AID 651718, 2012 | purified bovine MsrA, absorbance read-out | inhibition, % at 15.5 µM | Methionine sulfoxide reductase A (Bos taurus); in the data active = inhibition above about 4.5%;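 also: 0% = vehicle wells with enzyme and 100% = reference inhibitor wells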
KLK7 zymogen act: proKLK7 zymogen activators, primary screen, biochemical, fluorescence intensity | purified proKLK7, EDANS-DABCYL substrate fluorescence; 100% is mature enzyme control, 0% vehicle | activation, % at 7 µM | Kallikrein-7 (Homo sapiens), P49862 | 370,000 compounds, 0.9% hits;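 active = activation above the mean of all tested compounds plus 3 SD, computed per campaign excluding outliers beyond control limits, cut at about 13% in these data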
Target sequence (P49862 whole entry, looked up): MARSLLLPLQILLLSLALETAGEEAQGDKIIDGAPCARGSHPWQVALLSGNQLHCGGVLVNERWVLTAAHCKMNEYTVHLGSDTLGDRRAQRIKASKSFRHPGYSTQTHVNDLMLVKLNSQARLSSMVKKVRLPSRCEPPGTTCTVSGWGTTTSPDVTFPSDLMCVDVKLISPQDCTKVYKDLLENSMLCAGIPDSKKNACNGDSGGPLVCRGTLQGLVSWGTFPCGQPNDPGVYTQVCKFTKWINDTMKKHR
SMARCA2 activ: SMARCA2 (BRM) function activators, primary screen, cell-based, luminescence, high throughput. MG213 cells, MMTV-luciferase reporter, dexamethasone, overnight. activation, % at 9.1 µM. 370,000 compounds, 1% hits; in the data active = activation above about 7.8%;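 also: 0% = vehicle wells and 100% = reference activator wells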
proKLK7 act conf: proKLK7 zymogen activators, confirmation, biochemical, fluorescence intensity, triplicate. activation, % at 7 µM. AID 686949, 2013. shares compounds with KLK7 zymogen act. 3,200 compounds, 68% hits. purified proKLK7, EDANS-DABCYL substrate fluorescence; scaled: vehicle 0, mature enzyme 100;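 active = activation, as change over the incubation, above the mean of all tested compounds plus 3 SD, cut at about 13% in these data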
EDANS-DABCYL int: EDANS-DABCYL substrate optical interference, artefact control for kallikrein-7 zymogen activator project, biochemical, fluorescence intensity, high throughput | AID 686952, 2013 | activation, % at 7 µM | 3,200 compounds, 80% hits | shares compounds with KLK7 zymogen act | no enzyme, 4 h; solvent 0%, active enzyme control 100%;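 active = activation above the all-compound mean plus 3 SD, ignoring values outside control-based bounds, cut at about 4.8% in these data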;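 also: value is the 4 h activation minus the activation read at time zero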
EDANS interf: optically interferes with EDANS-DABCYL fluorescence, kallikrein-7 activator counter-screen | EDANS-DABCYL peptide fluorescence interference, no enzyme | shares compounds with KLK7 zymogen act | EC50, µM | 250 compounds, 20% hits | AID 720493;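 active = compounds that raise the fluorescence signal in this interference counterscreen, with EC50 at or below 10 µM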;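 also: intact quenched peptide substrate alone read at 355 nm excitation and 520 nm emission; signal is fluorescence gain from T0 to T4 after four hours at room temperature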
An asterisk follows results filed as active. Hits are enriched below; roughly 2.8% of the tested compounds scored in any of these assays.

Results for CCCCNC(=O)C1c2ccccc2OCC(=O)N1CCc1ccc(OC)c(OC)c1 (stereo not given) ?
bovine MsrA act: -4; MsrA inhibitor: 0; KLK7 zymogen act: 0; SMARCA2 activ: -2

Results for COc1ccccc1Cc1c(C(C)(C)C)nc2c(C)cc(Br)cn12 ?
MsrA inhibitor: 1; KLK7 zymogen act: 1; SMARCA2 activ: -5

Results for Cc1cc(C)c(C#N)c(SCC(=O)Nc2cc(C)on2)n1 ?
bovine MsrA act: -4; MsrA inhibitor: 0; KLK7 zymogen act: 16*; SMARCA2 activ: 3; proKLK7 act conf: 102*; EDANS-DABCYL int: 109*

What do the screens show for `O=C(Nc1nccs1)c1ccc(N2CCOCC2)c([N+](=O)[O-])c1`?
bovine MsrA act: -3; MsrA inhibitor: 3; KLK7 zymogen act: 13*; SMARCA2 activ: 2; proKLK7 act conf: 1; EDANS-DABCYL int: 0

Results for CCN(CC)CCNS(=O)(=O)c1ccc2c3c(cccc13)C(=O)N2 ?
bovine MsrA act: -3; MsrA inhibitor: 1; KLK7 zymogen act: 100*; SMARCA2 activ: 0; proKLK7 act conf: 58*; EDANS-DABCYL int: 70*

What do the screens show for `Cc1ccc(-n2c(SCC(=O)Nc3ccccc3-c3ccccc3)nnc2-c2cccs2)cc1`?
KLK7 zymogen act: -1; SMARCA2 activ: 5

Results for COC(=O)C[C@H]1CC[C@@H]2[C@@H](COc3ccc(NC(=O)c4ccccc4)cc3C(=O)N2C)O1 ?
KLK7 zymogen act: 0; SMARCA2 activ: -4

How did COC(=O)[C@]12C[C@H](CC(=O)N3CCOCC3)C(=O)N(Cc3cccc4ccccc34)C1=C[C@H](C(C)C)O[C@@H]2C1CC1 do in these assays?
KLK7 zymogen act: 1; SMARCA2 activ: -7

What do the screens show for `Cc1cccc(C(=O)OCC(=O)NCc2ccc(Cl)cc2)c1`?
bovine MsrA act: -5; MsrA inhibitor: 4; KLK7 zymogen act: 0; SMARCA2 activ: -3

How did Cc1cc(C)cc(C(=O)OCCCN(C)C2CN(Cc3cn(Cc4cccc(F)c4)nn3)S(=O)(=O)C2)c1 (stereo not given) do in these assays?
KLK7 zymogen act: 0; SMARCA2 activ: -1

How did Cc1c(C(=O)NCc2ccc(F)cc2)sc(=O)n1Cc1ccccc1F do in these assays?
bovine MsrA act: 5; MsrA inhibitor: -1; KLK7 zymogen act: 0; SMARCA2 activ: -2

How did CN1c2ccc(Cl)cc2C(=O)NC1C1CC=CCC1 (stereo not given) do in these assays?
bovine MsrA act: -6; MsrA inhibitor: 0; KLK7 zymogen act: 14*; SMARCA2 activ: 0; proKLK7 act conf: -5; EDANS-DABCYL int: -9

Results for CCOC(=O)Cn1c(=NC(=O)c2cc(-c3cccs3)nc3ccccc23)sc2cc(S(N)(=O)=O)ccc21 ?
bovine MsrA act: -6; MsrA inhibitor: 2; KLK7 zymogen act: 172*; SMARCA2 activ: -1; proKLK7 act conf: -2; EDANS-DABCYL int: -15

What do the screens show for `CCN(C(=O)CN1C(=O)NC(c2ccccc2)(c2ccccc2)C1=O)c1ccccc1`?
bovine MsrA act: -3; MsrA inhibitor: -1; KLK7 zymogen act: 1; SMARCA2 activ: -2

Results for COc1ccc(-n2nc(N)c(C(N)=O)n2)cc1 ?
bovine MsrA act: -7; MsrA inhibitor: 2; KLK7 zymogen act: 26*; SMARCA2 activ: -1; proKLK7 act conf: 23*; EDANS-DABCYL int: 21*

Results for O=C1N/C(=N/O)S/C1=C/c1cccc([N+](=O)[O-])c1 ?
bovine MsrA act: -4; MsrA inhibitor: 3; KLK7 zymogen act: 0; SMARCA2 activ: -1

What do the screens show for `C#CCn1c(=NC(=O)c2sc3ccccc3c2Cl)sc2cc(S(N)(=O)=O)ccc21`?
bovine MsrA act: -5; MsrA inhibitor: 4; KLK7 zymogen act: 30*; SMARCA2 activ: -1; proKLK7 act conf: -1; EDANS-DABCYL int: 2

Results for CCN1CCN(C(=O)c2cc(-c3ccco3)nc3ccccc23)CC1 ?
bovine MsrA act: -3; MsrA inhibitor: 1; KLK7 zymogen act: 84*; SMARCA2 activ: 3; proKLK7 act conf: 72*; EDANS-DABCYL int: 72*

Results for Cc1cc(N2CCN(c3ccccc3)CC2)nc2ccccc12 ?
bovine MsrA act: -5; MsrA inhibitor: 1; KLK7 zymogen act: 1; SMARCA2 activ: -1

What do the screens show for `Cc1cccc(-c2nnc(SCC(=O)Nc3cccc4ccccc34)n2Cc2ccco2)c1`?
KLK7 zymogen act: 0; SMARCA2 activ: -4

Results for C=C(C)Cn1c2ccc(NC(=O)NCc3ccccc3)cc2c(=O)n1C ?
bovine MsrA act: -2; MsrA inhibitor: 3; KLK7 zymogen act: 28*; SMARCA2 activ: -2; proKLK7 act conf: 32*; EDANS-DABCYL int: 26*; EDANS interf: >70

What do the screens show for `Nc1c(C(=O)OCC(=O)Nc2ccc(Cl)cc2[N+](=O)[O-])[nH]c(=O)[nH]c1=O`?
bovine MsrA act: -2; MsrA inhibitor: 1; KLK7 zymogen act: 14*; SMARCA2 activ: -3; proKLK7 act conf: 136*; EDANS-DABCYL int: 137*

What do the screens show for `O=C(NCC1CCCO1)c1coc2nc3ccccc3nc12` (stereo not given)?
bovine MsrA act: 3; MsrA inhibitor: 3; KLK7 zymogen act: 80*; SMARCA2 activ: 1; proKLK7 act conf: 308*; EDANS-DABCYL int: 293*

What do the screens show for `Cn1c(COc2ccccc2)nnc1SCC(=O)Nc1ccc(S(=O)(=O)Nc2nccs2)cc1`?
KLK7 zymogen act: -1; SMARCA2 activ: -1

What do the screens show for `O=C(NCCc1ccccc1)c1nccc2ccccc12`?
bovine MsrA act: -2; MsrA inhibitor: -2; KLK7 zymogen act: 0; SMARCA2 activ: 2

What do the screens show for `CCN1C(=O)c2cccc3c(S(=O)(=O)NCc4ccccc4)ccc1c23`?
bovine MsrA act: -5; MsrA inhibitor: 1; KLK7 zymogen act: 34*; SMARCA2 activ: -2; proKLK7 act conf: -35; EDANS-DABCYL int: -30

How did Cc1nn(-c2ccccc2)c2sc(C(=O)OC3CCOC3=O)cc12 (stereo not given) do in these assays?
bovine MsrA act: 0; MsrA inhibitor: 0; KLK7 zymogen act: 20*; SMARCA2 activ: 0; proKLK7 act conf: 11; EDANS-DABCYL int: 13*

Results for CCCCN1CC(=O)N2[C@H](C[C@@]3(C)c4ccccc4N(S(=O)(=O)c4ccccc4)[C@@H]23)C1=O ?
KLK7 zymogen act: 1; SMARCA2 activ: -1

Compound activity deposited in PubChem by The Scripps Research Institute Molecular Screening Center.
